Measurements reported in PubChem BioAssay AID1159580 (chemical genetic matrix, 2015).
In all, about 5,500 compounds went through this assay and about 2,000 (36%) were called active. Another 18% or so got no clear call; they are omitted. Cut-off read from the data, not from the text of the source: active = normalized growth mostly below about 0.91 (no sharp cut-off); inconclusive = no clear call, values can overlap the other calls; inactive = mostly above about 0.92. The list shows a part of the results.

Assay: chemical genetic growth profiling, strain panel (AID 1159580);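 note: tested at 20 µM; growth read once vehicle control cultures reached saturation at 30 °C; 1 = growth at the plate median or of vehicle wells; lower values mean less growth of the strain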
Settings: S. cerevisiae deletion strains, growth OD

Measured: normalized growth

C1CNCCN1
inactive: locus YAL013W, strain DEP1, stronger effect = lower value 1.01 | locus YAL021C, strain ccr4, stronger effect = lower value 0.999 | locus YAL026C, strain drs2, stronger effect = lower value 1.02 | locus YAL030W, strain snc1, stronger effect = lower value 1.01 | locus YBL061C, strain skt5, stronger effect = lower value 1.02 | locus YBR009C, strain hhf1, stronger effect = lower value 1.01 | locus YBR021W, strain FUR4, stronger effect = lower value 0.979 | locus YBR023C, strain chs3, stronger effect = lower value 1.02 | locus YBR171W, strain sec66, stronger effect = lower value 1.02 | locus YBR229C, strain ROT2, stronger effect = lower value 0.997 | locus YBR231C, strain swc5, stronger effect = lower value 0.997 | locus YBR279W, strain paf1, stronger effect = lower value 1.01 | locus YCL011C, strain gbp2, stronger effect = lower value 1.01 | locus YCL016C, strain dcc1, stronger effect = lower value 1.01 | locus YCL029C, strain bik1, stronger effect = lower value 0.997 | locus YCL061C, strain MRC1, stronger effect = lower value 1 | locus YCL069W, strain vba3, stronger effect = lower value 1.01 | locus YCR088W, strain abp1, stronger effect = lower value 1.01 | locus YDL005C, strain med2, stronger effect = lower value 1.02 | locus YDL035C, strain GPR1, stronger effect = lower value 1.01 | locus YDL040C, strain nat1, stronger effect = lower value 1.01 | locus YDL074C, strain BRE1, stronger effect = lower value 1.03 | locus YDL101C, strain DUN1, stronger effect = lower value 1.02 | locus YDL134C, strain PPH21, stronger effect = lower value 1.01 | locus YDL185W, strain tfp1, stronger effect = lower value 1.02 | locus YDL192W, strain arf1, stronger effect = lower value 0.999 | locus YDR001C, strain nth1, stronger effect = lower value 1.01 | locus YDR069C, strain doa4, stronger effect = lower value 1.01 | locus YDR101C, strain arx1, stronger effect = lower value 0.987 | locus YDR137W, strain rgp1, stronger effect = lower value 1.03 | locus YDR150W, strain NUM1, stronger effect = lower value 1 | locus YDR159W, strain sac3, stronger effect = lower value 1.04 | locus YDR162C, strain NBP2, stronger effect = lower value 1.02 | locus YDR195W, strain ref2 1 | locus YDR297W, strain sur2, stronger effect = lower value 1.01 | locus YDR318W, strain mcm21, stronger effect = lower value 0.998 | locus YDR334W, strain swr1, stronger effect = lower value 1.01 | locus YDR335W, strain msn5, stronger effect = lower value 1.01 | locus YDR388W, stronger effect = lower value 0.996 | locus YDR392W, strain spt3, stronger effect = lower value 0.962 | locus YDR502C, strain sam2, stronger effect = lower value 0.999 | locus YEL003W, strain gim4, stronger effect = lower value 1.01 | locus YEL037C, strain rad23, stronger effect = lower value 1.01 | locus YEL061C, strain CIN8 (second series), stronger effect = lower value 1.01 | locus YEL061C, strain CIN8, stronger effect = lower value 1 | locus YER015W, strain faa2, stronger effect = lower value 0.999 | locus YER016W, strain bim1, stronger effect = lower value 0.999 | locus YER110C, stronger effect = lower value 0.988 | locus YER111C, strain swi4, stronger effect = lower value 1.02 | locus YER155C, strain BEM2 (second series), stronger effect = lower value 1 | locus YER155C, strain BEM2, stronger effect = lower value 1.01 | locus YER167W, strain BCK2, stronger effect = lower value 1.01 | locus YFR010W, strain ubp6, stronger effect = lower value 1.01 | locus YGL078C, strain dbp3, stronger effect = lower value 0.99 | locus YGL086W, strain mad1, stronger effect = lower value 0.996 | locus YGL167C, strain pmr1, stronger effect = lower value 1.02 | locus YGL173C, strain kem1, stronger effect = lower value 1.02 | locus YGL227W, strain vid30, stronger effect = lower value 1.01 | locus YGL240W, strain doc1, stronger effect = lower value 1.01 | locus YGL248W, strain PDE1, stronger effect = lower value 1 | locus YGL253W, strain hxk2, stronger effect = lower value 0.992 | locus YGR078C, strain PAC10, stronger effect = lower value 1 | locus YGR135W, strain pre9, stronger effect = lower value 1.01 | locus YGR229C, strain SMI1, stronger effect = lower value 1.02 | locus YGR252W, strain gcn5, stronger effect = lower value 0.948 | locus YHR013C, strain ard1, stronger effect = lower value 1.03 | locus YHR027C, strain rpn1, stronger effect = lower value 1.02 | locus YHR030C, strain SLT2, stronger effect = lower value 1.02 | locus YHR079C, strain IRE1 (second series), stronger effect = lower value 0.988 | locus YHR079C, strain IRE1, stronger effect = lower value 1.03 | locus YHR094C, strain hxt1, stronger effect = lower value 1 | locus YHR129C, strain ARP1, stronger effect = lower value 1.01 | locus YHR142W, strain chs7, stronger effect = lower value 1.02 | locus YHR200W, strain rpn10, stronger effect = lower value 1.01 | locus YIL066C, strain RNR3, stronger effect = lower value 1.01 | locus YIL073C, strain SPO22, stronger effect = lower value 0.983 | locus YIL125W, strain kgd1, stronger effect = lower value 1 | locus YIR030C, strain dcg1, stronger effect = lower value 1 | locus YJL092W, strain hpr5, stronger effect = lower value 1.01 | locus YJL095W, strain BCK1 (second series), stronger effect = lower value 1.02 | locus YJL095W, strain BCK1, stronger effect = lower value 1.01 | locus YJL115W, strain asf1, stronger effect = lower value 1.01 | locus YJL129C, strain trk1, stronger effect = lower value 1.01 | locus YJL134W, strain LCB3, stronger effect = lower value 1.01 | locus YJL154C, strain vps35, stronger effect = lower value 1.02 | locus YJL164C, strain tpk1, stronger effect = lower value 1.01 | locus YJL166W, strain qcr8, stronger effect = lower value 1.02 | locus YJL168C, strain set2, stronger effect = lower value 0.994 | locus YJL187C, strain SWE1 (second series), stronger effect = lower value 1.02 | locus YJL187C, strain SWE1, stronger effect = lower value 1.01 | locus YJR043C, strain POL32, stronger effect = lower value 1.01
